Experiment [1] can be described thus: yeast 75Q aggregation reduction – 75Q-TubU reporter (AID 1593). As to conditions: Yeast 75Q polyglutamine aggregation reporter.
A short description of experiment [2]: blockers of cytochrome c efflux from mitochondria – biochemical, purified mitochondria (AID 1603).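 Also: mouse liver mitochondria challenged with calcium chloride; signal normalized to the plate average as 100%.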 The conditions noted are these: stronger effect = lower value.
Experiment [3] is described as follows: polyglutamine aggregate formation blockers (AID 1604). The conditions noted are these: polyglutamine-induced protein aggregation inhibition assay; stronger effect = higher value; tested at 2.5 µM.
A short description of experiment [4]: P. berghei load reduction in hepatocytes – cell-based, HepG2, luciferase luminescence, HepG2 viability, primary screen (AID 624349; in the data active = parasite load remaining mostly below about 12%, no sharp cut-off; inactive = mostly above about 10%;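 also: 100% = mean of DMSO negative control wells on the same plate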). As to conditions: P. berghei liver stage in HepG2, luciferase luminescence, concentration not given here; parasite load remaining: stronger effect = lower value; viability: measured here: HepG2 viability without parasites.
Experiment [5] in a line: Wnt pathway potentiators raising nuclear beta-catenin – imaging, WNT3A-conditioned medium, mouse C2C12, NPC library, primary screen (AID 1117326; in the data active = nuclear beta-catenin stimulation mostly above about 4.2%, no sharp cut-off; inactive = mostly below about 10%). As to conditions: stronger effect = higher value.
A short description of experiment [6]: stimulators of insulin release from INS-1E, primary screen, cell-based, 5 mM glucose, NPC library (AID 1117329;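 active = compound raises insulin release from rat beta cells at 5 mM glucose, no numeric limit stated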). The conditions noted are these: rat INS-1E insulin secretion, at 10 µM, stronger effect = higher value.
A short description of experiment [7]: growth inhibition of GSK3B-pretreated HCT116 cells – cell-based, CellTiter-Glo, 0.2 to 20 µM (AID 1117336;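 active = compounds lowering colon cancer cell viability after pretreatment blocking the GSK3B kinase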). As to conditions: HCT116 viability after GSK3B inhibitor, at 20 µM, stronger effect = higher value. On the technique in general: In ATP-based viability assays light output follows the ATP content of the culture.
Experiment [8] is described as follows: inhibition of endothelial tube formation, primary screen, imaging, VEGF stimulated, CD31 staining, tube area, NPC library (AID 1117340;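 active = compound that reduces growth-factor-driven endothelial tube area in a mixed cell culture, no cutoff stated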). As to conditions: VEGF-stimulated ADSC/ECFC co-culture, at 10 µM, stronger effect = higher value.
Experiment [9] is described as follows: GLP1 release stimulators, primary, NCI-H716, NPC library (AID 1117341;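 active = compound raises GLP1 secretion from the human gut endocrine cells, with no numeric limit stated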). The conditions noted are these: NCI-H716 cells, at 10 µM, stronger effect = higher value.
Experiment [10] can be described thus: HCT116 colon cancer cell growth inhibition, primary screen, CellTiter-Glo luminescence, NPC library (AID 1117342;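 active = compounds that lower survival of HCT116 colon cancer cells in the luminescence readout, no numeric limit stated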). The conditions noted are these: at 20 µM (top of the series).
Experiment [11] in a line: reduced SW480 viability measured with CellTiter-Glo, NPC library, primary (AID 1117343;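 active = compounds that lower viability of the colon cancer cells in the luminescence readout, with no numeric limit stated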). As to conditions: CellTiter-Glo luminescence; at 20 µM (top of the series).
Experiment [12] can be described thus: NPC library primary testing for decreased DLD-1 cell viability via CellTiter-Glo (AID 1117346;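 active = compounds that lower survival of DLD-1 colon cancer cells in the luminescence readout, no cutoff given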). As to conditions: DLD-1 viability, CellTiter-Glo luminescence; at 20 µM (top of the series).
Experiment [13] deals with 6-phosphogluconate dehydrogenase, decarboxylating (Homo sapiens) (UniProt P52209). The experiment can be described thus: inhibition of human phosphogluconate dehydrogenase – biochemical, recombinant enzyme, NADPH absorbance, primary screen (AID 1159550;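 active = at least 20% inhibition of 6-phosphogluconate dehydrogenase activity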). As to conditions: recombinant 6PGD, NADPH absorbance 341 nm; at 10 µM; stronger effect = higher value.
6-phosphogluconate dehydrogenase, decarboxylating (Homo sapiens), sequence (P52209 whole entry, looked up): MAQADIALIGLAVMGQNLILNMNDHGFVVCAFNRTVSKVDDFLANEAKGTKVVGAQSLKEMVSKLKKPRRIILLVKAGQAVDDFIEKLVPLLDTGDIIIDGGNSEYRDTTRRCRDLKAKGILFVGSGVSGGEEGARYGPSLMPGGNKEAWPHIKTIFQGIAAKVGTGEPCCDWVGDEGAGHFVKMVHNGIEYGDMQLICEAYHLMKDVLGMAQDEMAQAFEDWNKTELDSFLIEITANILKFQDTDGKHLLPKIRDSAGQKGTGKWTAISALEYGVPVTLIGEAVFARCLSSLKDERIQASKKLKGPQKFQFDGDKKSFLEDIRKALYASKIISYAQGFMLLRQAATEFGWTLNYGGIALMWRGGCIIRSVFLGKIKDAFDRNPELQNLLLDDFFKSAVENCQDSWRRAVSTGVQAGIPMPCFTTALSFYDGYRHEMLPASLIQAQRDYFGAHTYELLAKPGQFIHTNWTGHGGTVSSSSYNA
A short description of experiment [14]: EMT-state selective cytotoxicity in co-culture – imaging, PC-3E GFP, TEM4-18 mCherry, primary screen (AID 1345086;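 active = compounds killing one labelled cell type while sparing the other, by normalised counts and ratio limits, not self-fluorescent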;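 as to all read-outs here: cells exposed to compound for 72 h before imaging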;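 as to red/green cell ratio (normalised): normalised mesenchymal count divided by normalised epithelial count so high means epithelial killing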). As to conditions: PC-3E GFP / TEM4-18 mCherry co-culture, imaging cell counts, at 1 µM; for red/green cell ratio (normalised): actives lie on both sides.
The subject of experiment [15] is Aerobactin synthetase IucA (Klebsiella pneumoniae hvKP1). The experiment can be described thus: IucA enzyme inhibition, primary screen, biochemical, Spectrum library (AID 1346200; call rule not given here;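 also: 100% = wells without compound and 0% = wells lacking enzyme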). The conditions noted are these: malachite green pyrophosphate, A620, at 8 µM, stronger effect = lower value.
The nature of experiment [16]: viability loss with induced miR-34 in A549 – imaging, A549 dox-inducible miR-34, nuclei and caspase counts, primary screen (AID 1347080). The conditions noted are these: A549 miR-34 inducible, Hoechst nuclei count, 48 h.
In experiment [17] the target is NAD(+) hydrolase SARM1 (Homo sapiens) (UniProt Q6SZW1). The experiment can be described thus: blocking NAD cleavage by SARM1 SAM-TIR – cell lysate, NAD-Glo luminescence (AID 1508614;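 active = compound whose remaining NAD level is above about 45 nM, limit read from the data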;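 also: higher remaining NAD means stronger inhibition of SARM1 NADase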). The conditions noted are these: SAM-TIR HEK293T lysate NADase, at 1 µM, stronger effect = higher value.
NAD(+) hydrolase SARM1 (Homo sapiens), sequence (Q6SZW1 whole entry, looked up, the tested form may be a part): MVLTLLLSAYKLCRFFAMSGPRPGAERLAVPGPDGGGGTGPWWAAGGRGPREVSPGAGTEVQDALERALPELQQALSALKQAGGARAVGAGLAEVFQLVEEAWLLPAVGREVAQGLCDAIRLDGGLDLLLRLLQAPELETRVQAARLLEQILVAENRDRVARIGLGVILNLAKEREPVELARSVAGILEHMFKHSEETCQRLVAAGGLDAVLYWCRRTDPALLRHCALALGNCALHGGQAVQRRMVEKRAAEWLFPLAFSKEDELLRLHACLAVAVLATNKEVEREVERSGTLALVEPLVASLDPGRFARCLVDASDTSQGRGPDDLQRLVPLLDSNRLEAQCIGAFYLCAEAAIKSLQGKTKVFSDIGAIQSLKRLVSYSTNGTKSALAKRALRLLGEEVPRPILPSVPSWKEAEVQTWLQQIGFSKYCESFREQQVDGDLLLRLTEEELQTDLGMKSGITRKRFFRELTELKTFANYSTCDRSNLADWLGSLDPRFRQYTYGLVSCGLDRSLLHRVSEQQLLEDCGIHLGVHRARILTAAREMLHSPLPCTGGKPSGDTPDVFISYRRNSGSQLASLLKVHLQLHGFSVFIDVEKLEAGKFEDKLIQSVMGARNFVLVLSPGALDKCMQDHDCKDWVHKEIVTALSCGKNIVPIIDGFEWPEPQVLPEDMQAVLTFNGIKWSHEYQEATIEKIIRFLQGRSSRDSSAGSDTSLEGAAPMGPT
For experiment [18], the target named is Mitogen-activated protein kinase 7 (Homo sapiens) (UniProt Q13164). The experiment can be described thus: Gal4-ERK5 driven luciferase induction – cell-based, HTS, primary screen (AID 1508626;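 active = luciferase signal above three times the same-plate solvent-only control wells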;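 also: luciferase driven by Gal4-ERK5 fusion binding five Gal4 sites before minimal TATA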). As to conditions: HeLa Gal4-ERK5 transactivation, 18 h, at 5 µM, stronger effect = higher value.
Mitogen-activated protein kinase 7 (Homo sapiens), sequence (Q13164 whole entry, looked up, the tested form may be a part): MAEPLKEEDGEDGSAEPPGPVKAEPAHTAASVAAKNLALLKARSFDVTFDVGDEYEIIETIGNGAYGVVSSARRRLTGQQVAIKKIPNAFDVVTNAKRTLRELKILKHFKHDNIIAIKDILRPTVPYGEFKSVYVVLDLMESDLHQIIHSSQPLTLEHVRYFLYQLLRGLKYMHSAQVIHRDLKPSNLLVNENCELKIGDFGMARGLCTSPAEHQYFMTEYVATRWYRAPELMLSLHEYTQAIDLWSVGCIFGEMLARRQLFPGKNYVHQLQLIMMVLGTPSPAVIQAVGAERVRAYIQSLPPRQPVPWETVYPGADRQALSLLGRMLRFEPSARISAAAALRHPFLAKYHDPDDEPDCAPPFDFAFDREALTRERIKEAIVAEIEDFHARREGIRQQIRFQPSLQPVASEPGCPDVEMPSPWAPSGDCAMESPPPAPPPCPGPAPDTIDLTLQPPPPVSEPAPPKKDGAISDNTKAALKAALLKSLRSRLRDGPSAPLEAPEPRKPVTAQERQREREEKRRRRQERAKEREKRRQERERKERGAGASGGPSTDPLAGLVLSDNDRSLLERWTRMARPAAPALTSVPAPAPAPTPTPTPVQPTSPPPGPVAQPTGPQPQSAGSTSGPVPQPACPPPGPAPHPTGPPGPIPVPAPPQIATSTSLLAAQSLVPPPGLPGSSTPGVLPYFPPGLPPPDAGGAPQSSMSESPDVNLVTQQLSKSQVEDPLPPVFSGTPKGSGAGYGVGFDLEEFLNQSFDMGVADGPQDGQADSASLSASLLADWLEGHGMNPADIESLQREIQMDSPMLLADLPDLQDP
Experiment [19] in a line: galactose survival enhancers in mitochondrial complex I cybrids – cell-based, galactose medium, ATP luminescence, primary screen (AID 1645843;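 active = z-score of at least 1.8 in each of two replicates, scored against plate mean and spread of sample wells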;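 also: positive z means more ATP and so rescue of galactose-driven cybrid death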). As to conditions: complex I mutant cybrid cells, 72 h, stronger effect = higher value.
[20] abbreviates: measured here: epithelial PC-3E GFP cell survival.
The mark [21] stands for this setting: measured here: mesenchymal TEM4-18 mCherry cell survival.
Setting [22] is: measured here: relative caspase fold change +Dox/-Dox.
The mark [23] stands for this setting: measured here: total cells with miR-34 induction, stronger effect = lower value.
The mark [24] stands for this setting: measured here: total cells without miR-34 induction.

Where “and” joins values, the source holds several entries; their conditions need not be identical. Equal values may be shown once. Calls of active or inactive are those of the source.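 The calls were made as follows, unless noted: active = compounds whose cell count with miR-34 switched on is under 0.7 times the count with it off; inactive = the rest.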

A word on the viability: it is the share of living cells, or the viability signal relative to a control. The inhibition is the relative decrease from the control value, in per cent.

Turning to `NC(=O)c1cc([N+](=O)[O-])cc([N+](=O)[O-])c1`, the score in experiment [1] turned out to be 1.47. In addition, the cytochrome c release ratio in experiment [2] was found to be 0.54. The inhibition of aggregation in experiment [3] came to 72.4%. In experiment [4], the parasite load remaining was 66.1% (inactive) and 34.1% (inactive). Moreover, in experiment [4], the viability was 71.7% and 90.1%. Moreover, the nuclear beta-catenin stimulation in experiment [5] (at 10 µM) was -1.3% (inactive); in experiment [5] (stimulation, at 2 µM) it was -1.6%. The insulin secretion stimulation in [6] was 0.7% (inactive). Moreover, in experiment [7], the viability decrease is 30.5% (inactive). In addition, the tube area decrease in experiment [8] is -14.6% (inactive). Also, in [9], the GLP1 secretion stimulation is -0.8% (inactive). Further, in experiment [10], the inhibition of viability was 37.6% (inactive). Moreover, the results for the viability decrease (inhibition) in [11] and in experiment [12] were 67.6% (active) and 6.7% (inactive), respectively. Also, the inhibition in experiment [13] was 8.1% (inactive). Further, the red/green cell ratio (normalised) in experiment [14] was 0.97 (inactive). In addition, the normalised cell number in experiment [14] (setting [20]) was 0.99; in experiment [14] (setting [21]), 0.96. Also, the activity remaining in experiment [15] was 116% (inactive). Also, the fold change is 0.831 (inactive) in [16] (stronger effect = lower value) and 2.03 in experiment [16] (setting [22]). Further, the cell count amounted to 10800 in experiment [16] (setting [23]) and 12900 in experiment [16] (setting [24]). Moreover, the remaining NAD in experiment [17] was 10 nM (inactive). Besides, the luciferase signal in [18] was 40 AU (inactive).
As to `CCNc1nc(Cl)nc(NCC)n1`, the nuclear beta-catenin stimulation in experiment [5] (at 10 µM) is 0.8% (inactive); in experiment [5] (stimulation, at 2 µM), 2.2%. Also, in [6], the insulin secretion stimulation is -1.4% (inactive). For the same compound, the viability decrease in experiment [7] is -15.2% (inactive). In addition, the tube area decrease in experiment [8] was 8.9% (inactive). Also, in experiment [9], the GLP1 secretion stimulation was 1.7% (inactive). Moreover, the inhibition of viability in experiment [10] is 3.93% (inactive). Moreover, the viability decrease (inhibition) in experiment [11] was -14.9% (inactive); in [12], -16.6% (inactive). Besides, the inhibition in experiment [13] was 4.55% (inactive). For the same compound, the activity remaining in experiment [15] is 94.3% (inactive). Further, the luciferase signal in [18] is 52 AU (inactive).
As for `C=C(C)[C@H]1CN[C@H](C(=O)O)[C@H]1CC(=O)O`, the nuclear beta-catenin stimulation in [5] (at 10 µM) was 0% (inactive); in experiment [5] (stimulation, at 2 µM), 1.5%. The insulin secretion stimulation in experiment [6] was -1.6% (inactive). Also, in experiment [7], the viability decrease was 3.4% (inactive). The tube area decrease in experiment [8] was -7.3% (inactive). Further, in experiment [9], the GLP1 secretion stimulation is -2% (inactive). In addition, the inhibition of viability in experiment [10] is -16% (inactive). Further, the results for the viability decrease (inhibition) in [11] and in experiment [12] were -0.1% (inactive) and -1.8% (inactive), respectively. Also, the inhibition in [13] is 2.88% (inactive). The fold change in experiment [16] (stronger effect = lower value) was 1.1 (inactive) and 0.956 (inactive); in experiment [16] (stronger effect = lower value, cell number ratio, induced over uninduced) it was 0.95 (inactive); in experiment [16] (setting [22]), 1.24 and 0.883 and 0.751. The cell count is 10600 and 5610 and 8280 in [16] (setting [23]); 9620 and 5900 and 8660 in experiment [16] (setting [24]). For the same compound, in experiment [17], the remaining NAD was 10 nM (inactive). Also, in experiment [18], the luciferase signal is 68 AU (inactive). In experiment [19], the z-score is 0.445 (inactive) and 0.325 (inactive).
Turning to `COc1ccccc1N1CCNCC1`, the nuclear beta-catenin stimulation in experiment [5] (at 10 µM) was 0.2% (inactive); in experiment [5] (stimulation, at 2 µM), -0.4%. Also, the insulin secretion stimulation in experiment [6] was -0.2% (inactive). In experiment [7], the viability decrease was -7.7% (inactive). In addition, the tube area decrease in experiment [8] was 7.7% (inactive). Further, the GLP1 secretion stimulation in experiment [9] was -2.3% (inactive). In addition, in experiment [10], the inhibition of viability is -22.5% (inactive). Moreover, the values for the viability decrease (inhibition) in [11] and in experiment [12] were 106% (active) and -1.65% (inactive), respectively. In addition, the inhibition in [13] was -1.05% (inactive). In addition, in [14], the red/green cell ratio (normalised) is 0.87 (inactive). In addition, the normalised cell number in [14] (setting [20]) is 1.09; in experiment [14] (setting [21]), 0.94. Besides, in experiment [15], the activity remaining is 95.5% (inactive). Further, the figures for the fold change in experiment [16] (stronger effect = lower value) and in experiment [16] (setting [22]) were 0.98 (inactive) and 1.58, respectively. In addition, the cell count in experiment [16] (setting [23]) was 9780; in [16] (setting [24]), 9980. Besides, the z-score in [19] is 1.06 (inactive).

(Values after PubChem BioAssay.)
